# In the supplement of paper PMC7156485:
# Tested on: TDF
# Assay: H1.0 immunofluorescence intensity relative to DMSO (% of DMSO); higher = stronger H1.0 induction, active = 120 or more
# Conditions: concentration: 10 µM; 24 h
# Method in brief: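 H1.0 nuclear intensity or cell number is stated as percent of the plate control, based on the median of replicates, and HCC1569 values were smoothed for positional effects. These came from HCC1569 and TDF cells treated with compounds at 10 µM for 24 h at 37 °C in triplicate, then fixed in 3.7% formaldehyde and stained with a rabbit anti-H1.0 antibody, an AlexaFluor 647 secondary and DAPI.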
# 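Further: TDF is a line of transformed human dermal fibroblasts of mesenchymal origin.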
row,SMILES,H1.0 immunofluorescence intensity
1,O=C(O)C(O)C(O)C(=O)O.O=C(c1ccc(F)cc1)C1CCN(CCn2c(=O)[nH]c3ccccc3c2=O)CC1 [Ketanserin tartrate],106 (inactive)
2,CCN1CCCC1CNC(=O)c1cc(S(=O)(=O)CC)c(N)cc1OC (stereo unspecified) [Amisulpride],104 (inactive)
3,Cl.NC1(C(=O)O)CC1 [1-Aminocyclopropanecarboxylic acid hydrochloride],96.5 (inactive)
4,O=C(NC(CO)C(O)c1ccc([N+](=O)[O-])cc1)C(Cl)Cl (stereo unspecified) [Chloramphenicol],93.1 (inactive)
5,COc1ccc(Cl)cc1C(=O)NCCc1ccc(S(=O)(=O)NC(=O)NC2CCCCC2)cc1 [Glyburide],90.2 (inactive)
6,CCCn1c(=O)[nH]c(=O)c2[nH]cnc21 [3-n-Propylxanthine],92.3 (inactive)
7,CS(=O)(=O)O.Cc1ccc(N(CC2=NCCN2)c2cccc(O)c2)cc1 [Phentolamine mesylate],97.7 (inactive)
8,CC(=O)NC(Cc1c[nH]c2ccccc12)C(=O)OCc1cc(C(F)(F)F)cc(C(F)(F)F)c1 (stereo unspecified),93.2 (inactive)
9,CC1(C)CCC(C)(C)c2cc(C3(c4ccc(C(=O)O)cc4)OCCO3)ccc21,92.3 (inactive)
10,CC[C@H](NC(=O)c1c(O)c(-c2ccccc2)nc2ccccc12)c1ccccc1,97.8 (inactive)
11,C[N+](C)(C)CCC(=O)c1cccc2ccccc12.[I-] [2-(alpha-Naphthoyl)ethyltrimethylammonium iodide],101 (inactive)
12,COc1cc2c(cc1CC=C(C)C)C(=O)CC(c1ccc(O)cc1)O2 (stereo unspecified) [Bavachinin A],99.5 (inactive)
13,CC[C@H](C)C(=O)O[C@H]1C[C@H](O)C=C2C=C[C@H](C)[C@H](CC[C@@H](O)C[C@@H](O)CC(=O)[O-])[C@H]21.[Na+],95.9 (inactive)
14,CC1(C)CNc2cc(NC(=O)c3cccnc3NCc3ccncc3)ccc21 [Motesanib],107 (inactive)
15,COCCc1ccc(OCC(O)CNC(C)C)cc1 (stereo unspecified) [Metoprolol],102 (inactive)
16,CON=C(C(=O)NC1C(=O)N2C(C(=O)[O-])=C(CSc3nc(=O)c([O-])nn3C)CSC12)c1csc(N)n1.[Na+].[Na+] (stereo unspecified) [Ceftriaxone sodium],99.3 (inactive)

row,SMILES,H1.0 immunofluorescence intensity
1,"COc1cc(C=Cc2ccccc2)oc(=O)c1 [5,6-Dehydrokawain]",99 (inactive)
2,O=c1cc(-c2ccc(O)c(O)c2)oc2cc(O)cc(O)c12 [Luteolin],124 (active)
3,O=C(Nc1ccc(Oc2ccnc3[nH]ccc23)c(F)c1)c1cccn(-c2ccc(F)cc2)c1=O,95.1 (inactive)
4,CC(O)(P(=O)([O-])O)P(=O)([O-])O [Etidronate],102 (inactive)
5,Cl.NO [Hydroxylamine hydrochloride],97.8 (inactive)
6,N#CC(=Cc1ccc(O)c(O)c1)C(=O)c1ccc(O)c(O)c1 [Tyrphostin AG 538],99.2 (inactive)
7,COc1cc2c(Nc3ccc(NC(=O)c4ccccc4)cc3)ncnc2cc1OCCCN1CCOCC1,126 (active)
8,COc1c(N2CCNC(C)C2)c(F)cc2c(=O)c(C(=O)O)cn(C3CC3)c12 (stereo unspecified) [Gatifloxacin],94.2 (inactive)
9,NS(=O)(=O)c1cc(C(=O)O)c(NCc2ccco2)cc1Cl [Furosemide],91 (inactive)
10,COCCOC(=O)C1=C(C)NC(C)=C(C(=O)OCC=Cc2ccccc2)C1c1cccc([N+](=O)[O-])c1 (stereo unspecified) [Cilnidipine],90.2 (inactive)
11,CCC(C(=O)C(C)C(O)C(C)CCc1ccc(C)c(O)c1C(=O)[O-])C1OC(CC)(C2CCC(O)(CC)C(C)O2)CC1C.[Na+] (stereo unspecified) [Lasalocid A],105 (inactive)
12,Cc1nc(C(=O)N2CCC[C@H]2Cc2nnc(-c3ccccc3)o2)c(-c2ccccc2F)s1,97.5 (inactive)
13,CCCCCCCCC=CCCCCCCCCCCCC(=O)O [13(Z)-Docosenoic acid],95.2 (inactive)
14,Cc1cccc(Nc2cc(Cl)nc(SCC(=O)O)n2)c1C,91.8 (inactive)
15,CC1=C(CC(=O)O)c2cc(F)ccc2C1=Cc1ccc(S(C)=O)cc1 (stereo unspecified) [Sulindac],95 (inactive)
